40 molecules from PubChem BioAssay can be followed below.

SMILES strings stand for the structures. Potency and affinity values are given separately. Calls of active or inactive are those of the source. Entries that show only a call come without a potency. Unless noted, the limit is not given here; nearly all actives have IC50 up to about 0.98 µM.

Sequence of Calcium-dependent protein kinase 1 (Plasmodium falciparum (isolate 3D7)) (P62344 whole entry, looked up): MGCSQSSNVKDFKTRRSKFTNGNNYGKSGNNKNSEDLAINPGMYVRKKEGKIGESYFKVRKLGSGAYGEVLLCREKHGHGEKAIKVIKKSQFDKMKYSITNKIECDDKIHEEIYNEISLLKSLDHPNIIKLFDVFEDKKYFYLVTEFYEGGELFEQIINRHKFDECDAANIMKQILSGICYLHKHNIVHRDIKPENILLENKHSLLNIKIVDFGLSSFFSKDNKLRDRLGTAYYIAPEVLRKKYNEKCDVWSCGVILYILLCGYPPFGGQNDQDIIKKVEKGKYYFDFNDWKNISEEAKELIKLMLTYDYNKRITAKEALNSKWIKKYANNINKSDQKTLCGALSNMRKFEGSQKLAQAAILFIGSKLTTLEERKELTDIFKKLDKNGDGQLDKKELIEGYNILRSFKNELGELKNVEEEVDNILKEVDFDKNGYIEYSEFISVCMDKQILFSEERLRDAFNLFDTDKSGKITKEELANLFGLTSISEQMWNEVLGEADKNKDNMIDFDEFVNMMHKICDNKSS

The first test addresses Calcium-dependent protein kinase 1 (Plasmodium falciparum (isolate 3D7)) (UniProt P62344). Briefly: PfCDPK1 kinase inhibitors, biochemical, TCAMS library (AID 1159585).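 Also: inhibitors leave more ATP so luminescence rises with inhibition.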 The conditions noted are these: recombinant PfCDPK1, Kinase-Glo ATP depletion luminescence.
For the molecule `CC(C)Nc1nc(NCCc2cnc[nH]2)nc(Nc2ccc(Oc3ccccc3)cc2)n1`, the outcome was inactive.

In the case of `CN(C)CCCNCc1ccc(-c2ccc(F)c(Cl)c2)o1`, the result was inactive.

For `COc1ccccc1Cc1nc2ccccc2nc1SCC(=O)Nc1cccc(C(F)(F)F)c1`, the result was inactive.

With `CN1CCC(N2CCN(Cc3ccc(-c4ccc(-c5nc6ccccc6[nH]5)s4)cc3)CC2)CC1`, the result was inactive.

For the molecule `Cn1cnc2c(Nc3ccncc3)nc(-c3ccc(OC(F)(F)F)cc3)nc21`, the result was inactive.

`CCc1cn2c3c(cc(C(=O)N[C@@H](Cc4ccccc4)[C@H](O)CNCC(C)C)cc13)N(C)S(=O)(=O)CC2`: the result was inactive.

On to `O=C(/C=C/c1cccc(Cl)c1)Nc1ccc2nc(CN3CCCC3)ccc2c1`, for which the result was inactive.

In the case of `O=C(C=Cc1ccc(Cl)c(Cl)c1)NCCCCCN1CCCC(CCCNC(=O)c2sc3ccccc3c2Cl)C1` (stereo not given), the outcome was inactive.

Take `CC(=O)NCCNc1nccc(N2CCc3ncnc(Nc4ccc(OCc5cccc(F)c5)c(Cl)c4)c3C2)n1`: the outcome was inactive.

Turning to `Cc1c(-c2cccc(CNCCc3ccc(Cl)cc3)c2)cnc(N)c1C`, the outcome was inactive.

On to `CCCCn1c(Sc2ccc(C#N)c([N+](=O)[O-])c2)nnc1-c1cc(OC)cc(OC)c1`, for which the outcome was inactive.

Regarding `Cc1cc(N2CCN(CC3CCCCC3)CC2)nc(Nc2ccc(Br)cc2)n1`, the outcome was inactive.

On to `O=c1[nH]c(NCCCNCc2cc3c(Cl)cc(Cl)cc3[nH]2)nc2ccsc12`, for which the result was inactive.

In the case of `Cc1cccc2[nH]c(-c3ccc(-c4cccc(NC(=O)c5ccncc5)c4)cc3)nc12`, the outcome was inactive.

For `Clc1ccc2c(N3CCCNCC3)ccnc2c1`, the outcome was inactive.

As for `Cc1ccc2c(NN=Cc3cccc(Cl)c3)cc(C)nc2c1`, the outcome was inactive.

On to `COc1ccc2nccc([C@@H](O)CN3CCC(NCc4ccc5c(c4)N(C)C(=O)CO5)CC3)c2c1`, for which the outcome was inactive.

On to `COc1ccc(CC(=O)Nc2ccc(Nc3nc(C)cc(N4CCCC4)n3)cc2)cc1`, for which the outcome was inactive.

For `CCCc1ccc(S(=O)(=O)Nc2ccc3c(c2)CCC3)cc1`, the outcome was inactive.

In the case of `NC(=O)c1ccsc1NC(=O)CNC(c1ccc(F)cc1)c1cccs1` (stereo not given), the result was inactive.

As to `COc1ccc(S(=O)(=O)Nc2cc(Br)cc3c2OCCC3)cc1N1CCN(C(=O)C(Cl)(Cl)Cl)CC1`, the result was inactive.

`CN1CCN(c2ccc(Nc3c(C(N)=O)cnc4cc(-c5ccoc5)ccc34)cc2C(F)(F)F)CC1`: the outcome was inactive.

As to `Cc1cc(N[C@@H](CC(C)C)C(=O)NCCOc2ccccc2)nc(Nc2ccccc2)n1`, the result was inactive.

As for `COc1cc(C(=O)NC2CCN(Cc3ccccc3)CC2)ccc1-c1nc2cc(Cl)c(Cl)cc2[nH]1`, the outcome was inactive.

As to `CN(CCN)Cc1cccc(-c2ccc(-c3nc4ccc(C(F)(F)F)cc4[nH]3)s2)c1`, the outcome was inactive.

For `CCc1c[nH]c2c(N3CCCC3=O)cc(C(=O)N[C@@H](Cc3ccccc3)[C@H](O)CNC(C)(C)c3cccc(C(F)(F)F)c3)cc12`, the outcome was inactive.

With `CC(=O)Nc1cccc(C(=O)Nc2nc3ccc(-c4cc(=O)[nH]c(Nc5ccccc5Cl)n4)cc3[nH]2)c1`, the outcome was inactive.

In the case of `Cc1nn(-c2ccccc2)c2sc(C(=O)N(CCCN(C)C)c3nc(-c4ccccc4)cs3)cc12`, the outcome was inactive.

Regarding `COc1ccc(CNC(=O)C2Cc3ccccc3CN2Cc2ccc3ccccc3c2)cc1` (stereo not given), the result was inactive.

Turning to `c1cc(-c2ccc(CN3CCCCC3)cc2)cc(-c2nc3ccccc3[nH]2)c1`, the result was inactive.

Regarding `Cn1c2c(c3ccccc31)CN(CCC1(c3ccc(Cl)c(Cl)c3)CN(C(=O)Cc3ccccc3)CCO1)CC2` (stereo not given), the outcome was inactive.

On to `CN(C)CCCNCc1ccc(-c2ccc(C(F)(F)F)cc2)cc1`, for which the outcome was inactive.

Turning to `CCCc1cc(OC)c(CC2c3cc(O)c(Cl)cc3CCN2C)cc1OC` (stereo not given), the result was inactive.

`c1ccc(Nc2nc(-c3ccccn3)cs2)nc1`: the outcome was inactive.

With `N#Cc1ccc(NC(=O)c2ccc(Cc3ccc4c(c3)CCN(C3CCC3)CC4)cn2)cc1`, the outcome was inactive.

As to `Cc1cccc2[nH]c(-c3ccc(-c4cccc(CN5CCC(N)C5)c4)s3)nc12` (stereo not given), the outcome was inactive.

In the case of `COc1ccc2ncc(F)c(CCN3C[C@H](CNCc4ccc5ccccc5c4)[C@H](O)C3)c2n1`, the result was inactive.

As for `Cn1nc(C(F)(F)F)c(-c2ccc(Br)cc2)c1NC(=O)Nc1ccc(F)cc1F`, the outcome was inactive.

Consider `CCOC(=O)N1CCN(CCCNc2c3ccccc3nc3ccccc23)CC1`, for which the outcome was inactive.

Consider `N#Cc1ccc2c(c1)CCN(CCC1CCC(NC(=O)Nc3ccnc4ccccc34)CC1)C2` (stereo not given), for which the outcome was inactive.

The target in another test is Plasmodium falciparum protein kinase 6 (PK6, PF3D7_1337100) (UniProt Q8IDW1). Briefly: PfPK6 kinase inhibitors, biochemical, TCAMS library (AID 1159586; call rule not given here). The conditions noted are these: recombinant PfPK6, Kinase-Glo ATP depletion luminescence. Background: Kinase-Glo measures the ATP left after a reaction by luminescence.
Sequence of Plasmodium falciparum protein kinase 6 (PK6, PF3D7_1337100) (Q8IDW1 1-305): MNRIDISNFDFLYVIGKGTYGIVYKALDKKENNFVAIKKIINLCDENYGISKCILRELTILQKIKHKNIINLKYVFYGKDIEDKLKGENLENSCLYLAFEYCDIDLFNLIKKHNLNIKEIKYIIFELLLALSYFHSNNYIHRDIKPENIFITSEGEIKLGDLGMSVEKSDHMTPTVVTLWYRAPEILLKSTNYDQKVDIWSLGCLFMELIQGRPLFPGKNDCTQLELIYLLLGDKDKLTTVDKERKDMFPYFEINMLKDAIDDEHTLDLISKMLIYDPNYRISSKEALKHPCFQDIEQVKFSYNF
For `CC(C)Nc1nc(NCCc2cnc[nH]2)nc(Nc2ccc(Oc3ccccc3)cc2)n1`, the result was inactive.

In the case of `CN(C)CCCNCc1ccc(-c2ccc(F)c(Cl)c2)o1`, the result was inactive.

On to `COc1ccccc1Cc1nc2ccccc2nc1SCC(=O)Nc1cccc(C(F)(F)F)c1`, for which the outcome was inactive.

In the case of `CN1CCC(N2CCN(Cc3ccc(-c4ccc(-c5nc6ccccc6[nH]5)s4)cc3)CC2)CC1`, the outcome was inactive.

As to `Cn1cnc2c(Nc3ccncc3)nc(-c3ccc(OC(F)(F)F)cc3)nc21`, the result was inactive.

`CCc1cn2c3c(cc(C(=O)N[C@@H](Cc4ccccc4)[C@H](O)CNCC(C)C)cc13)N(C)S(=O)(=O)CC2`: the outcome was inactive.

Regarding `O=C(/C=C/c1cccc(Cl)c1)Nc1ccc2nc(CN3CCCC3)ccc2c1`, the result was inactive.

With `O=C(C=Cc1ccc(Cl)c(Cl)c1)NCCCCCN1CCCC(CCCNC(=O)c2sc3ccccc3c2Cl)C1` (stereo not given), the result was inactive.

With `CC(=O)NCCNc1nccc(N2CCc3ncnc(Nc4ccc(OCc5cccc(F)c5)c(Cl)c4)c3C2)n1`, the result was inactive.

Take `Cc1c(-c2cccc(CNCCc3ccc(Cl)cc3)c2)cnc(N)c1C`: the result was inactive.

For `CCCCn1c(Sc2ccc(C#N)c([N+](=O)[O-])c2)nnc1-c1cc(OC)cc(OC)c1`, the outcome was inactive.

Turning to `Cc1cc(N2CCN(CC3CCCCC3)CC2)nc(Nc2ccc(Br)cc2)n1`, the result was inactive.

Turning to `O=c1[nH]c(NCCCNCc2cc3c(Cl)cc(Cl)cc3[nH]2)nc2ccsc12`, the outcome was inactive.

For `Cc1cccc2[nH]c(-c3ccc(-c4cccc(NC(=O)c5ccncc5)c4)cc3)nc12`, the outcome was inactive.

As to `Clc1ccc2c(N3CCCNCC3)ccnc2c1`, the outcome was inactive.

Take `Cc1ccc2c(NN=Cc3cccc(Cl)c3)cc(C)nc2c1`: the outcome was inactive.

As to `COc1ccc2nccc([C@@H](O)CN3CCC(NCc4ccc5c(c4)N(C)C(=O)CO5)CC3)c2c1`, the outcome was inactive.

Consider `COc1ccc(CC(=O)Nc2ccc(Nc3nc(C)cc(N4CCCC4)n3)cc2)cc1`, for which the outcome was inactive.

Regarding `CCCc1ccc(S(=O)(=O)Nc2ccc3c(c2)CCC3)cc1`, the result was inactive.

Consider `NC(=O)c1ccsc1NC(=O)CNC(c1ccc(F)cc1)c1cccs1` (stereo not given), for which the result was inactive.

On to `COc1ccc(S(=O)(=O)Nc2cc(Br)cc3c2OCCC3)cc1N1CCN(C(=O)C(Cl)(Cl)Cl)CC1`, for which the outcome was inactive.

In the case of `CN1CCN(c2ccc(Nc3c(C(N)=O)cnc4cc(-c5ccoc5)ccc34)cc2C(F)(F)F)CC1`, the outcome was inactive.

Take `Cc1cc(N[C@@H](CC(C)C)C(=O)NCCOc2ccccc2)nc(Nc2ccccc2)n1`: the result was inactive.

With `COc1cc(C(=O)NC2CCN(Cc3ccccc3)CC2)ccc1-c1nc2cc(Cl)c(Cl)cc2[nH]1`, the outcome was inactive.

With `CN(CCN)Cc1cccc(-c2ccc(-c3nc4ccc(C(F)(F)F)cc4[nH]3)s2)c1`, the outcome was inactive.

As to `CCc1c[nH]c2c(N3CCCC3=O)cc(C(=O)N[C@@H](Cc3ccccc3)[C@H](O)CNC(C)(C)c3cccc(C(F)(F)F)c3)cc12`, the outcome was inactive.

For the molecule `CC(=O)Nc1cccc(C(=O)Nc2nc3ccc(-c4cc(=O)[nH]c(Nc5ccccc5Cl)n4)cc3[nH]2)c1`, the outcome was inactive.

In the case of `Cc1nn(-c2ccccc2)c2sc(C(=O)N(CCCN(C)C)c3nc(-c4ccccc4)cs3)cc12`, the outcome was inactive.

In the case of `COc1ccc(CNC(=O)C2Cc3ccccc3CN2Cc2ccc3ccccc3c2)cc1` (stereo not given), the outcome was inactive.

Regarding `c1cc(-c2ccc(CN3CCCCC3)cc2)cc(-c2nc3ccccc3[nH]2)c1`, the outcome was inactive.

Consider `Cn1c2c(c3ccccc31)CN(CCC1(c3ccc(Cl)c(Cl)c3)CN(C(=O)Cc3ccccc3)CCO1)CC2` (stereo not given), for which the outcome was inactive.

As for `CN(C)CCCNCc1ccc(-c2ccc(C(F)(F)F)cc2)cc1`, the outcome was inactive.

For `CCCc1cc(OC)c(CC2c3cc(O)c(Cl)cc3CCN2C)cc1OC` (stereo not given), the result was inactive.

For `c1ccc(Nc2nc(-c3ccccn3)cs2)nc1`, the result was inactive.

Regarding `N#Cc1ccc(NC(=O)c2ccc(Cc3ccc4c(c3)CCN(C3CCC3)CC4)cn2)cc1`, the result was inactive.

In the case of `Cc1cccc2[nH]c(-c3ccc(-c4cccc(CN5CCC(N)C5)c4)s3)nc12` (stereo not given), the result was inactive.

Take `COc1ccc2ncc(F)c(CCN3C[C@H](CNCc4ccc5ccccc5c4)[C@H](O)C3)c2n1`: the result was inactive.

In the case of `Cn1nc(C(F)(F)F)c(-c2ccc(Br)cc2)c1NC(=O)Nc1ccc(F)cc1F`, the result was inactive.

As to `CCOC(=O)N1CCN(CCCNc2c3ccccc3nc3ccccc23)CC1`, the result was inactive.

As for `N#Cc1ccc2c(c1)CCN(CCC1CCC(NC(=O)Nc3ccnc4ccccc34)CC1)C2` (stereo not given), the outcome was inactive.
